# Assay results from PubChem BioAssay AID1345085 (National Center for Advancing Translational Sciences (NCATS), 2018).
# Records with an inconclusive call do not appear. Where a call stands in place of a potency, no number is given. The source made the active and inactive calls. The call rests on the fitted dose curve; in most records, active means well fitted cell-killing curve with a large enough effect; inconclusive means small, poorly fitted or top-dose-only effect, or effect the other way; inactive means no such curve, though single readings can be large or run the other way. *1 amine or outer side, *2 acyl side, *3 side chain or, on linkers, in order; H or OH if unused. Where a SMILES comes first, the peptide text is derived from it. Bridges are numbered along the chain shown (N, C = ends). Roman numbers before positions name the chains, in order. [ ]: non-standard residue; d: D form. Actinocin(9to1) = Cc1c2oc3c(C)ccc(C(=O)[*:1])c3nc-2c(C(=O)[*:2])c(N)c1=O; NMeV = CN[C@H](C(=O)O)C(C)C; Sar = CNCC(=O)O
# Tested on: C33A
# Experiment: Confirmatory qHTS for gynecologic anti-cancer compounds from libraries of approved drugs and bioactive compounds; further: nearly all actives have a fitted effect of over 55% in size
# Settings: gynecologic cancer cell panel viability, ATPlite luminescence, 48 h; series mostly up to 57.6 µM
# How it was run: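 1,000 cells/well; 16 h pre-incubation 37 C, 5% CO2; pin-transferred cpd in DMSO, 11 conc (1:3), 57.5 uM–0.977 nM; 48 h; ATPlite, 15 min RT; luminescence → IC50.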
# Potency means the concentration at half of the fitted maximal effect.
Compound,Potency,"activity change, negative = viability loss"
Cn1cc(-c2ccc3ncc(Cc4ccc5ncccc5c4)n3n2)cn1,inactive,
CC[C@@]1(O)C(=O)OCc2c1cc1n(c2=O)Cc2cc3cc(O)ccc3nc2-1,0.306 µM (active),
Nc1ncnc2c1ncn2[C@@H]1O[C@H](CO)C[C@H]1O,inactive,
N=C(N)c1ccc(OCCCCCOc2ccc(C(=N)N)cc2)cc1,inactive,
CC(C)n1nc(-c2cc3cc(O)ccc3[nH]2)c2c(N)ncnc21,3.06 µM (active),
O=C(O)C1(Cc2cccc(Nc3nccs3)n2)CCC(Oc2cccc(Cl)c2F)CC1 (configuration not stated),inactive,
CC(C)C[C@H](NC(=O)[C@H](Cc1ccccc1)NC(=O)c1cnccn1)B(O)O,0.153 µM (active),
"Cc1c2oc3c(C)ccc(C(=O)N[C@@H]4C(=O)N[C@H](C(C)C)C(=O)N5CCC[C@H]5C(=O)N(C)CC(=O)N(C)[C@@H](C(C)C)C(=O)O[C@@H]4C)c3nc-2c(C(=O)N[C@@H]2C(=O)N[C@H](C(C)C)C(=O)N3CCC[C@H]3C(=O)N(C)CC(=O)N(C)[C@@H](C(C)C)C(=O)O[C@@H]2C)c(N)c1=O (I: T[dV]P[Sar][NMeV] / II: T[dV]P[Sar][NMeV]; ester I:1-I:C, II:1-II:C; linker I:N-II:N via Actinocin(9to1))",0.385 µM (active),
Cc1cc(Nc2cc(N3CCN(C)CC3)nc(Sc3ccc(NC(=O)C4CC4)cc3)n2)n[nH]1,inactive,
CC(=O)Nc1cccc(-n2c(=O)n(C3CC3)c(=O)c3c(Nc4ccc(I)cc4F)n(C)c(=O)c(C)c32)c1,inactive,
COc1cc(N2CCC(N3CCN(C)CC3)CC2)ccc1Nc1ncc(Cl)c(Nc2ccccc2S(=O)(=O)C(C)C)n1,27.3 µM (active),
COc1cc2nccc(Oc3ccc(NC(=O)C4(C(=O)Nc5ccc(F)cc5)CC4)cc3)c2cc1OC,15.3 µM (active),
Cc1cc(C2CCCCC2)n(O)c(=O)c1,7.03 µM (active),
Cn1cnc2c(F)c(Nc3ccc(Br)cc3Cl)c(C(=O)NOCCO)cc21,inactive,
CN1C(=O)C(Cc2c[nH]c3ccccc23)NC1=S (configuration not stated),inactive,
COc1c(C)c2c(c(O)c1C/C=C(\C)CCC(=O)OCCN1CCOCC1)C(=O)OC2,2.73 µM (active),

Compound,Potency,"activity change, negative = viability loss"
Cc1nc(N)nc(N)c1-c1ccc(Cl)c(Cl)c1,0.172 µM (active),
CN(C)C(CCOc1cccc2ccccc12)c1ccccc1 (configuration not stated),inactive,
CS(=O)(=O)c1ccc(-c2cnc(N)c(C(=O)Nc3ccccc3)n2)cc1,inactive,
CCS(=O)(=O)c1cccc(-c2cc(C(=O)NC3CCN(C)CC3)c(C)c3[nH]c4ncc(C)cc4c23)c1,5.34 µM (active),
Cc1ccn(-c2ccc(-c3ncco3)cc2)c(=O)c1-c1ccc2nc(N)ncc2c1,inactive,
O=C(c1ccc(F)c(F)c1Nc1ccc(I)cc1F)N1CC(O)([C@@H]2CCCCN2)C1,27.3 µM (active),
Cc1cc(CN2CCN(c3c(Br)cnc4nc(-c5ccc(N6CCN(C)CC6)cc5)[nH]c34)CC2)no1,24.3 µM (active),
COc1cc2c(cc1-c1c(C)noc1C)ncc1[nH]c(=O)n(C(C)c3ccccn3)c12 (configuration not stated),inactive,
CCCCc1oc2ccccc2c1C(=O)c1cc(I)c(OCCN(CC)CC)c(I)c1,70.8 µM (active),
CC[C@H](Nc1ncnc2nc[nH]c12)c1nc2cccc(F)c2c(=O)n1-c1ccccc1,,-0.528% [at 10.7 µM] (inactive)
CC(C)[C@@H](CS(=O)(=O)C(C)C)N1C(=O)[C@@](C)(CC(=O)O)C[C@H](c2cccc(Cl)c2)[C@H]1c1ccc(Cl)cc1,inactive,
Oc1cn2c(n1)Nc1ccc(Cl)c(Cl)c1C2,inactive,
Cc1ccc(C(=O)Nc2ccc(CN3CCN(C)CC3)c(C(F)(F)F)c2)cc1C#Cc1cnc2cccnn12,19.3 µM (active),
CNCc1ccc(-c2[nH]c3cc(F)cc4c3c2CCNC4=O)cc1,inactive,
COc1cc(-c2nn(C3CCC(N4CCN(C(C)=O)CC4)CC3)c3ncnc(N)c23)ccc1NC(=O)c1cc2ccccc2n1C (configuration not stated),inactive,
CN[C@@H](C)C(=O)N[C@H]1CN(C(=O)CC(C)C)CC[C@H]2CC[C@@H](C(=O)NC(c3ccccc3)c3ccccc3)N2C1=O,inactive,
